The results in this text go back to PubChem BioAssay (NCATS).

Assay [1] in a line: qHTS Assay for Identification of Small Molecule Agonists for NFkB Signaling Pathway. (AID 624478).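 Further: compounds tested together with TNF alpha at its EC50 of 10 pM; 0% is about no effect.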 In outline:
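ME-180 cervical carcinoma, stable NFkB-RE beta-lactamase reporter; 1000 cells/well, overnight attachment; cpd + TNF alpha 10 pM final, 5 h 37 C; LiveBLAzer 2 h RT; FRET 460/530 nm, ex 405 nm.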
Background: Quantitative high-throughput screening tests each substance at several concentrations.

Assay [2] is described as follows: qHTS Assay for Identification of Small Molecule Antagonists for NFkB Signaling Pathway. (AID 624479; calls by dose curve;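 further: pathway stimulated with TNF alpha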; further: potency means the concentration at half of the fitted maximal effect).
Assay [3] can be described thus: Cell Proliferation Assay against the TMD8 Cell Line (AID 651645).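 Further: cells exposed to compound for 48 h before reading.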 The settings on record: TMD8 DLBCL cell line proliferation/viability; at 46.1 µM (top of the series). An outline of the steps:
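Luminescent ATP read-out (CellTiter-Glo, 15 min RT) after 48 h compound exposure of log-growing TMD8 cells at 37C; percent activity scaled between DMSO as 100% and 9.2 uM bortezomib final as 0%.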

Assay [4] in a line: Cell Proliferation Assay against the HBL1 Cell Line (AID 651646).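 Further: cells exposed to compound for 48 h before reading.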 Conditions: HBL1 DLBCL cells; at 46.1 µM (top of the series). In outline:
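500 log-phase HBL1 cells per well in phenol red-free RPMI with 5% FBS were treated with compounds for 48 h at 37 °C, 5% CO2. Viability was read by CellTiter-Glo luminescence, normalized to DMSO (100%) and 9.2 uM bortezomib final (0%).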

The nature of assay [5]: Cell Proliferation Assay against the TMD8 Cell Line (Caspase readout at 16 hrs) (AID 651712). Further: potency means the concentration at half of the fitted maximal effect. An outline of the steps: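 TMD8 cells (500/well) in phenol-red-free RPMI with glutamine, 5% FBS, were exposed to compounds for 16 h at 37 °C. Caspase 3/7 activation was read by Caspase-Glo luminescence; percent activity normalised to DMSO (0%) and 9.2 uM bortezomib final (100%).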

Assay [6] in a line: Cell Proliferation Assay against the TMD8 Cell Line (Caspase readout at 8 hrs) (AID 651713). Further: potency means the concentration at half of the fitted maximal effect. An outline of the steps:
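Seed log-phase TMD8 cells, add compound by pin tool, incubate 8 h at 37C under 5% CO2, equilibrate to room temperature, add Caspase-Glo, wait 15 min, read luminescence; percent activity uses DMSO and 9.2 uM bortezomib controls.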

Each structure is given as a SMILES string. “And” between values parts separate entries of the source, which are not always exact repeats. Identical values can stand only once. Inconclusive results are not listed. The source made the active and inactive calls. Unless noted, the call rests on the fitted dose curve; in most records, active means well fitted curve in the direction sought with a large enough effect; inconclusive means small, poorly fitted or top-dose-only effect, or another doubt; inactive means no such curve, though single readings can be large; an effect the other way counts as inactive or inconclusive.

Take `Nc1ccc(C(=O)c2cc3c(ccc4ccccc43)[nH]2)cc1`: in assay [1], the result was inactive. Also, the Potency in assay [2] is 14900 nM (active); in assay [5], 26.4 µM (active). For the same compound, the viability (% of control) in assay [3] worked out at 28.2%. For the same compound, the viability, percent of control in assay [4] was 14.4%. In addition, in assay [6], the Potency entry is “inactive”.
As for `O=C(c1ccc(Nc2nccc(-c3cc4ccccc4s3)n2)cc1)N1CCC(N2CCCC2)CC1`, the compound was called inactive in assay [1]. Also, the Potency in assay [2] was 266 nM (active). Moreover, the viability (% of control) in assay [3] worked out at 0.477%. Besides, the viability, percent of control in assay [4] is 0.745%. Moreover, the Potency result in assay [5] is “inactive”.
With `c1cc(-c2cnn3cc(-c4ccc(OCCN5CCCCC5)cc4)cnc23)ccn1`, the compound was classed as inactive in assay [1]. Further, in assay [3], the viability (% of control) came to 2.17%. Also, the viability, percent of control in assay [4] came to 8.17%.
Take `CC(=O)Nc1sc2c(c1-c1nc3ccccc3s1)CNC2`: in assay [1], the compound was called inactive. Moreover, the viability (% of control) in assay [3] came out at 4.93%. Also, the viability, percent of control in assay [4] came to 22.5%. For the same compound, in assay [6], the Potency was 33.2 µM (active).
Take `COc1cc2c(Oc3ccc4[nH]c(C)cc4c3F)ncnc2cc1OCCCN1CCCC1`: in assay [1], the compound was called inactive. Besides, the viability (% of control) in assay [3] amounted to 1.51%. Moreover, the viability, percent of control in assay [4] is 1.27%.
Consider `Fc1cc(-c2cccc3ncc(-c4cnn(C5CCNCC5)c4)nc23)cc(F)c1CN1CCOCC1`, for which the compound was called inactive in assay [1]. The viability (% of control) in assay [3] amounted to 1.53%. Further, the viability, percent of control in assay [4] was 2.06%.
In the case of `Cc1cc(Nc2cc(N3CCN(C)CC3)nc(Sc3ccc(NC(=O)C4CC4)cc3)n2)n[nH]1`, in assay [1], the compound was classed as inactive. Besides, in assay [3], the viability (% of control) came out at 19.5%. The viability, percent of control in assay [4] was 27.1%. Also, in assay [6], the Potency entry was “inactive”.
In the case of `N#CCNC(=O)c1ccc(-c2ccnc(Nc3ccc(N4CCOCC4)cc3)n2)cc1`, in assay [1], the compound was classed as inactive. The Potency in assay [2] is 668 nM (active); in assay [5], 5.26 µM (active). Besides, in assay [3], the viability (% of control) is 7.51%. In addition, the viability, percent of control in assay [4] was found to be 25.4%.
As for `Cn1cncc1[C@@](N)(c1ccc(Cl)cc1)c1ccc2c(c1)c(-c1cccc(Cl)c1)cc(=O)n2C`, the compound was called inactive in assay [1]. In assay [3], the viability (% of control) worked out at 1.01%. For the same compound, the viability, percent of control in assay [4] worked out at 1.3%.
As for `O=C(C=Cc1cccc(S(=O)(=O)Nc2ccccc2)c1)NO`, the result in assay [1] was inactive. The viability (% of control) in assay [3] came to 1.87%. In assay [4], the viability, percent of control amounted to 2.01%. Further, the Potency in assay [5] was 0.935 µM (active). The Potency entry in assay [6] is “inactive”.
In the case of `CC1(O)CC(c2nc(-c3ccc4ccc(-c5ccccc5)nc4c3)c3c(N)nccn23)C1` (stereo unspecified), the result in assay [1] was inactive. Further, the viability (% of control) in assay [3] was 2.23%. Besides, in assay [4], the viability, percent of control was determined as 43%. Besides, the Potency in assay [5] is 26.4 µM (active). Further, the Potency result in assay [6] is “inactive”.
Regarding `Cc1cc(Nc2cc(N3CCN(C)CC3)nc(C=Cc3ccccc3)n2)n[nH]1`, the result in assay [1] was inactive. Besides, the viability (% of control) in assay [3] was found to be 9.16%. For the same compound, the viability, percent of control in assay [4] turned out to be 3.87%. Besides, the Potency entry in assay [6] was “inactive”.
Turning to `O=c1[nH]nc(Sc2ncc([N+](=O)[O-])s2)n1-c1ccc2c(c1)OCCO2`, the compound was classed as inactive in assay [1]. In assay [2], the Potency is 23700 nM (active). Moreover, in assay [3], the viability (% of control) worked out at 0.996%. In assay [4], the viability, percent of control is -0.138%. Moreover, the Potency entry in assay [5] and in assay [6] was “inactive” each time.
Turning to `Cc1ccc(C(N)=O)cc1Nc1nccc(-c2cn(C(C)C)c3cnccc23)n1`, in assay [1], the compound was classed as inactive. For the same compound, the values for the Potency in assay [2], in assay [5] and in assay [6] were 421 nM (active), 2.64 µM (active) and 14.8 µM (active), respectively. Further, the viability (% of control) in assay [3] came out at 5.31%. Besides, the viability, percent of control in assay [4] came out at 14.4%.
For the compound `CNc1nccc(-c2cccnc2Oc2cc(C(=O)Nc3cccc(C(F)(F)F)c3)ccc2C)n1`, in assay [1], the call was inactive. Also, in assay [2], the Potency was 13300 nM (active). In assay [3], the viability (% of control) turned out to be 6.17%. For the same compound, the viability, percent of control in assay [4] came out at 25.3%. Also, in assay [6], the Potency entry is “inactive”.
On to `Cc1cn2c(-c3cn[nH]c3)cnc2c(Nc2ccc(C(=O)N3CCNCC3)cc2F)n1`, for which the outcome in assay [1] was inactive. Also, in assay [3], the viability (% of control) was found to be 35.7%. In assay [4], the viability, percent of control was 85.6%.
As for `CC(C)=CCCC(C)=CCCC(C)=CCSc1ccccc1C(=O)O`, the viability (% of control) in assay [3] was determined as 100%. For the same compound, the viability, percent of control in assay [4] was found to be 85.3%. Further, the Potency result in assay [5] and in assay [6] was “inactive” each time.
With `O=C(O)c1ccc2c(c1)nc(Nc1cccc(Cl)c1)c1ccncc12`, the result in assay [1] was inactive. The Potency in assay [2] is 298 nM (active). Further, the viability (% of control) in assay [3] turned out to be 0.231%. Further, the viability, percent of control in assay [4] was determined as 32.2%. The Potency result in assay [6] is “inactive”.
Take `Cc1cc(Nc2cc(NC(=O)c3c(Cl)cccc3Cl)ccn2)nc(N)n1`: the outcome in assay [1] was inactive. Moreover, the Potency in assay [2] is 266 nM (active); in assay [5], 18.7 µM (active); in assay [6], 29.6 µM (active). Also, in assay [3], the viability (% of control) was found to be 2.69%. In addition, in assay [4], the viability, percent of control came out at 31.3%.
In the case of `CN(C)CCCN=c1c2ccccc2n(C)c2[nH]c(=O)n(C)c(=O)c12`, in assay [1], the compound was classed as inactive. Moreover, the viability (% of control) in assay [3] worked out at 1.93%. Also, the viability, percent of control in assay [4] is 32.9%. For the same compound, the Potency is 20.9 µM (active) in assay [5] and 26.4 µM (active) in assay [6].
`C=CC(=O)Nc1cccc(Oc2nc(Nc3ccc(N4CCN(C)CC4)cc3OC)ncc2Cl)c1`: in assay [1], the result was inactive. In assay [2], the Potency result was “inactive”. In addition, the viability (% of control) in assay [3] was 0.697%. In addition, the viability, percent of control in assay [4] worked out at 2.13%. Also, the Potency in assay [6] was 7.43 µM (active).
Take `O=C(NCCCNc1nc(Nc2cccc(NC(=O)N3CCCC3)c2)ncc1I)c1cccs1`: in assay [1], the call was inactive. Further, the Potency in assay [2] was 9.43 µM (active) and 5.3 µM (active); in assay [5], 13.2 µM (active) and 5.9 µM (active); in assay [6], 26.4 µM (active) and 29.6 µM (active). The viability (% of control) in assay [3] was 1.52% and 1.4%. Besides, in assay [4], the viability, percent of control was 26.8% and 21.3%.
